Results reported in PubChem BioAssay (NCATS).
Inconclusive results are not listed. Calls of active or inactive are those of the source. Calls come from the whole dose curve; as a rule, active = well fitted inhibition curve with a large enough effect; inconclusive = small, poorly fitted or top-dose-only effect; inactive = flat fitted curve, though single readings scatter.

What was measured:
[1] = system: CRL-7250; assay: Cytotoxic Profiling of Annotated Libraries Using Quantitative High-Throughput Screening (AID 1296008); conditions: Five cell lines viability, CellTiter-Glo ATP luminescence, 48-72 h; hits give low values; for max response: % is set by controls: 0 for no effect and ±100 for the full control effect
Method in brief: (§1)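 Cytotoxicity was measured as CellTiter-Glo ATP luminescence, read after 10 min at room temperature. Compound treatment of the cells lasted 48 or 72 hr at 37 degrees Celsius in a qHTS format.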

[2] = system: HEK293; assay: as above; conditions: Five cell lines viability, CellTiter-Glo ATP luminescence, 48-72 h; hits give low values
Method in brief: as §1

[3] = system: HaCat; assay: as above; conditions: Five cell lines viability, CellTiter-Glo ATP luminescence, 48-72 h; hits give low values
Method in brief: as §1

[4] = system: KB-3-1; assay: as above; conditions: Five cell lines viability, CellTiter-Glo ATP luminescence, 48-72 h, hits give low values
Method in brief: as §1

[5] = system: PC49; assay: qHTS profiling for inhibitors of Plasmodium falciparum proliferation (AID 504749);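 note: 0% = DMSO vehicle and full inhibition = artemisinin control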; conditions: P. falciparum in erythrocytes, SYBR Green DNA, 72 h; series mostly up to 28.7 µM
Method in brief: (§2)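 Three-day growth assay of blood-stage parasites in erythrocytes (0.3% parasitemia, 2.5% hematocrit) at 37 C, 5% CO2, quantified by SYBR Green DNA staining after overnight detergent lysis.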

[6] = system: SC27B; assay: as above; conditions: P. falciparum in erythrocytes, SYBR Green DNA, 72 h; series mostly up to 28.7 µM
Method in brief: as §2

[7] = system: TAB109; assay: as above; conditions: P. falciparum in erythrocytes, SYBR Green DNA, 72 h; series mostly up to 28.7 µM
Method in brief: as §2

[8] = system: TAB113; assay: as above; conditions: P. falciparum in erythrocytes, SYBR Green DNA, 72 h; series mostly up to 28.7 µM
Method in brief: as §2

[9] = system: TAB165; assay: as above; conditions: P. falciparum in erythrocytes, SYBR Green DNA, 72 h; series mostly up to 28.7 µM
Method in brief: as §2
Note: nearly all actives have a fitted effect of over 60% in size.

CC[C@]12CCCN3CCc4c(n(c5ccccc45)[C@@](O)(C(=O)OC)C1)[C@@H]32
inactive: outcome [1] | max response [2] 0.673% | outcome [3] | max response [4] 3.99%

Cc1cc(NC(=O)C2=C(O)c3ccccc3S(=O)(=O)N2C)no1
inactive: Potency [5] | Potency [6] | Potency [7] | Potency [8] | Potency [9] | max response [1] -9.44% | outcome [2] | max response [3] 1.12% | max response [4] -4.98%

CCOC(=O)[C@H](CCc1ccccc1)N[C@@H](C)C(=O)N1Cc2cc(OC)c(OC)cc2C[C@H]1C(=O)O
inactive: outcome [1] | outcome [2] | max response [3] 2.61% | max response [4] -3.37%

O=C1c2cccc(O)c2C(=O)c2c(O)cccc21
inactive: Potency [5] | Potency [6] | Potency [7] | Potency [8] | Potency [9] | max response [1] -1.24% | max response [2] -0.119% | outcome [3] | max response [4] 2.38%

CC(C)(C)NCC(O)COc1cccc2c1CCC(=O)N2 (stereo not drawn)
inactive: max response [1] 4.08% | max response [2] -0.291% | outcome [3] | max response [4] 7.08%

COc1ccccc1Oc1c(NS(=O)(=O)c2ccc(C(C)(C)C)cc2)nc(-c2ncccn2)nc1OCCO
inactive: Potency [5] | Potency [6] | Potency [7] | max response [1] -3.53% | max response [2] -4.43% | outcome [3] | max response [4] -7.61%

O=C(NCC(O)CO)c1c(I)c(C(=O)NCC(O)CO)c(I)c(N(CCO)C(=O)CO)c1I (stereo not drawn)
inactive: max response [1] -2.46% | max response [2] -0.64% | outcome [3] | max response [4] 27.3%

FC(F)(F)C(Cl)Br (stereo not drawn)
inactive: Potency [5] | Potency [6] | Potency [7] | Potency [8] | Potency [9] | max response [1] 3.98% | max response [2] 0.482% | outcome [3] | max response [4] -3.43%

CC(C)=CCC[C@@](C)(O)[C@H]1CC=C(C)CC1
inactive: max response [1] 1.58% | outcome [2] | outcome [3] | max response [4] 4.77%

C=CCSCC1Nc2cc(Cl)c(S(N)(=O)=O)cc2S(=O)(=O)N1 (stereo not drawn)
inactive: Potency [5] | Potency [6] | Potency [7] | Potency [8] | Potency [9] | max response [1] -2.06% | max response [2] 2.45% | outcome [3] | max response [4] -3.75%

CCCCCCCC(=O)OCC(COC(=O)CCCCCCC)OC(=O)CCCCCCC
inactive: Potency [5] | Potency [6] | Potency [7] | Potency [8] | Potency [9] | max response [1] -3.96% | max response [2] 1.52% | outcome [3] | max response [4] -1.81%

COC(=O)N/N=C/c1c[n+]([O-])c2ccccc2[n+]1[O-]
inactive: max response [1] 4.42% | outcome [2] | max response [3] -20.3% | max response [4] -2.23%

NNC(=O)CP(=O)(c1ccccc1)c1ccccc1
inactive: Potency [5] | Potency [6] | Potency [7] | Potency [8] | Potency [9] | max response [1] -0.948% | max response [2] 0.687% | outcome [3] | max response [4] -1.94%

COc1cc(O)cc(O)c1
inactive: Potency [5] | Potency [6] | Potency [7] | Potency [8] | Potency [9] | outcome [1] | outcome [2] | max response [3] -8.13% | max response [4] -4.6%

COc1cc(C(=O)NCCCCCC(=O)O)cc(OC)c1OC
inactive: Potency [5] | Potency [6] | Potency [7] | Potency [8] | Potency [9] | max response [1] -1.11% | outcome [2] | max response [3] 4.84% | max response [4] 1.07%

C[C@H]1COc2c(C3(N)CC3)c(F)cc3c(=O)c(C(=O)O)cn1c23
inactive: Potency [5] | Potency [6] | Potency [7] | Potency [8] | Potency [9] | max response [1] 2.54% | max response [2] 4.33% | outcome [3] | max response [4] 14.4%

CC(=O)N(CC(O)CO)c1c(I)c(C(=O)NCC(O)CO)c(I)c(C(=O)NCC(O)CO)c1I (stereo not drawn)
inactive: Potency [5] | Potency [6] | Potency [7] | outcome [1] | max response [2] 1.45% | max response [3] 3.3% | max response [4] -10.7%

NCc1ccc(S(N)(=O)=O)cc1
inactive: Potency [5] | Potency [6] | Potency [7] | max response [1] -8.65% | outcome [2] | max response [3] -6.18% | max response [4] -7.46%

Cc1ccsc1/C=C/C1=NCCCN1C
inactive: max response [1] 3.4% | max response [2] -1.17% | max response [3] 3.54% | max response [4] -0.196%

CC(=O)[C@@]1(O)CC[C@H]2[C@@H]3C[C@H](C)C4=CC(=O)C=C[C@]4(C)[C@@]3(F)[C@@H](O)C[C@@]21C
inactive: max response [1] -3.29% | outcome [2] | max response [3] 4.35% | max response [4] 9.43%

CN(C/C=C/C#CC(C)(C)C)Cc1cccc2ccccc12
inactive: Potency [5] | Potency [6] | Potency [7] | Potency [8] | Potency [9] | max response [1] -11.8% | max response [2] -4.51% | outcome [3] | max response [4] -0.279%

CC1CCN(CCCC(=O)c2ccc(F)cc2)CC1
inactive: Potency [5] | Potency [6] | Potency [7] | Potency [8] | Potency [9] | max response [1] -0.306% | max response [2] -0.532% | outcome [3] | max response [4] -11.3%

CC[N+](CC)(CC(=O)Nc1c(C)cccc1C)Cc1ccccc1
inactive: Potency [5] | Potency [6] | Potency [7] | Potency [8] | Potency [9] | max response [1] -0.938% | max response [2] 3.4% | outcome [3] | max response [4] -3.17%

CC(C)c1cc2c(cc1S(=O)(=O)O)[C@@]1(C)CCC[C@@](C)(C(=O)O)[C@@H]1CC2
inactive: Potency [5] | Potency [6] | Potency [7] | Potency [8] | Potency [9] | max response [1] -2.14% | max response [2] 0.927% | outcome [3] | max response [4] -7.82%

O=C(O)/C=C/c1ccc(Cn2ccnc2)cc1
inactive: max response [1] -1.04% | max response [2] -1.65% | max response [3] 4.76% | max response [4] 2.2%

OCC(O)CS (stereo not drawn)
inactive: Potency [5] | Potency [6] | Potency [7] | Potency [8] | Potency [9] | max response [1] -11.9% | max response [2] 3.48% | outcome [3] | max response [4] 1.95%
